About 83,000 compounds went through this panel and 20% of them were active in at least one assay; those are over-represented in the sample as a whole.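 How to read the values: 0–100, growth inhibition (40 = 60% inhibited); 0, no net growth; -100 to 0, cell death (-40 = 40% of starting cells died; -100 = all dead).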 A number with no mark means an inactive call. The source made the active and inactive calls. How the source made its calls: active means growth percent below 10; inactive means the rest.

Assay in all cases: NCI-60 one-dose screen, 48 h (100 = growth as untreated, 0 = no growth, -100 = all killed)
One assay relates to HCT-15 colon. The note with it: 10 µM.
Another assay concerns HT29 colon. Particulars: 10 µM.
The next assay concerns SNB-75 CNS. Particulars: 10 µM.
The next assay has as its system SNB-19 CNS. The note with it: 10 µM.
In another assay the test system is U251 CNS. The note with it: 10 µM.
In a further assay the test system is PC-3 prostate. The note with it: 10 µM.
A further assay deals with SK-MEL-5 melanoma. The note with it: 10 µM.
In the next assay the test system is UACC-62 melanoma. Particulars: 10 µM unless noted.
The next assay has as its system LOX IMVI melanoma. The note with it: 10 µM.
A further assay has as its system SK-MEL-28 melanoma. The note with it: 10 µM.
The test system of a further assay is SK-MEL-2 melanoma. The note with it: 10 µM.
The next assay deals with EKVX NSCLC. The note with it: 10 µM.
Another assay deals with SN12C renal. Particulars: 10 µM.
A further assay deals with UO-31 renal. The note with it: 10 µM.
For another assay, the system named is TK-10 renal. The note with it: 10 µM unless noted.
Another assay concerns ACHN renal. The note with it: 10 µM.
A further assay concerns CAKI-1 renal. Particulars: 10 µM.
The next assay deals with A498 renal. The note with it: 10 µM.
A further assay relates to CCRF-CEM leukemia. The note with it: 10 µM.
The next assay deals with MOLT-4 leukemia. Particulars: 10 µM.

`O=C1c2ccccc2C(=O)N1OCc1ccccc1`: the growth in the assay with HCT-15 colon was 109%; with HT29 colon, 103%; with SNB-75 CNS, 83.6%; in the assay on SNB-19 CNS it was 112%; with U251 CNS, 113%; in the assay on PC-3 prostate, 77.7%. Besides, the growth is 110% in the assay on SK-MEL-5 melanoma; 108% with UACC-62 melanoma; 109% with LOX IMVI melanoma; 113% in the assay with SK-MEL-28 melanoma; 96.7% in the assay on SK-MEL-2 melanoma; 98.7% in the assay with EKVX NSCLC. Further, the growth is 110% in the assay on SN12C renal; 79.1% with UO-31 renal; 133% with TK-10 renal; 101% with ACHN renal; 95.2% in the assay on CAKI-1 renal; 134% with A498 renal. The growth with CCRF-CEM leukemia was 97.3%; in the assay with MOLT-4 leukemia, 93.7%.
With `COCCOCCCl`, the growth in the assay on HCT-15 colon was 99.3%; with HT29 colon, 105%; in the assay on SNB-75 CNS it was 95.9%; in the assay with SNB-19 CNS, 103%; in the assay with U251 CNS it was 105%; in the assay on PC-3 prostate, 84.5%. Besides, the growth in the assay on SK-MEL-5 melanoma was 92.1%; with UACC-62 melanoma, 104%; in the assay on LOX IMVI melanoma it was 98.5%; with SK-MEL-28 melanoma, 114%; in the assay with SK-MEL-2 melanoma, 109%; with EKVX NSCLC, 112%. Also, the growth with SN12C renal was 104%; in the assay with UO-31 renal it was 97.2%; in the assay on TK-10 renal it was 102%; with ACHN renal it was 113%; in the assay on CAKI-1 renal, 98.8%; in the assay on A498 renal, 91.2%. Moreover, the growth is 106% with CCRF-CEM leukemia and 117% in the assay on MOLT-4 leukemia.
Take `O=C(CCl)Nc1ccc2c(c1)C(=O)c1ccc(NC(=O)CCl)cc1C2=O`: the growth in the assay on HCT-15 colon was -86.6% (active); in the assay on HT29 colon, -59.8% (active); with SNB-75 CNS, -55.4% (active); with SNB-19 CNS, -45.3% (active); in the assay with U251 CNS it was -89.3% (active); in the assay on PC-3 prostate, -22.1% (active). In addition, the growth in the assay on SK-MEL-5 melanoma was -88% (active); with UACC-62 melanoma it was -73.1% (active); in the assay on LOX IMVI melanoma, -89.6% (active); in the assay on SK-MEL-28 melanoma, -40.6% (active); in the assay on SK-MEL-2 melanoma it was -38.8% (active); with EKVX NSCLC, -15.2% (active). Further, the growth in the assay with SN12C renal was -49.5% (active); in the assay with UO-31 renal it was -95.5% (active); with TK-10 renal it was 3% (active); in the assay with ACHN renal, -65.7% (active); in the assay with CAKI-1 renal, -88.7% (active); with A498 renal, 12.4%. Further, the growth in the assay with CCRF-CEM leukemia was -46.9% (active); with MOLT-4 leukemia, -31.8% (active).
For the compound `Cc1cc(OCCO)cc(C)c1Cl`, the growth in the assay with HCT-15 colon was 97.6%; in the assay with HT29 colon, 113%; in the assay with SNB-75 CNS, 124%; in the assay on SNB-19 CNS, 106%; in the assay with U251 CNS, 110%; in the assay with PC-3 prostate, 97.2%. Also, the growth with SK-MEL-5 melanoma was 112%; with UACC-62 melanoma, 95.7%; with LOX IMVI melanoma it was 98%; in the assay on SK-MEL-28 melanoma, 118%; with SK-MEL-2 melanoma, 117%; in the assay on EKVX NSCLC, 142%. Further, the growth in the assay on SN12C renal is 98.9%; in the assay on UO-31 renal, 109%; in the assay with TK-10 renal it was 123%; in the assay with ACHN renal, 116%; in the assay on CAKI-1 renal it was 115%; with A498 renal it was 102%. Further, the growth in the assay with CCRF-CEM leukemia was 96.3%; in the assay with MOLT-4 leukemia, 100%.
For the compound `COS(=O)(=O)c1ccc(Br)cc1`, the growth is 104% in the assay with HCT-15 colon; 107% with HT29 colon; 89.4% in the assay with SNB-75 CNS; 98.3% in the assay with SNB-19 CNS; 89% in the assay with U251 CNS; 93.2% in the assay on PC-3 prostate. Also, the growth in the assay on SK-MEL-5 melanoma is 104%; in the assay with UACC-62 melanoma, 85.5%; in the assay on LOX IMVI melanoma it was 97.2%; in the assay with SK-MEL-28 melanoma it was 98.4%; in the assay with SK-MEL-2 melanoma, 95%; in the assay with EKVX NSCLC it was 106%. The growth in the assay on SN12C renal was 93.9%; in the assay with UO-31 renal it was 86.2%; in the assay on TK-10 renal, 97.5%; with ACHN renal it was 103%; with CAKI-1 renal, 115%; with A498 renal, 113%. Moreover, the growth with CCRF-CEM leukemia was 127%; in the assay with MOLT-4 leukemia it was 129%.
In the case of `O=C(/C=C/C(=O)c1ccccc1)c1ccccc1`, the growth is 79.2% with HCT-15 colon; 100% with HT29 colon; 104% in the assay on SNB-75 CNS; 109% with SNB-19 CNS; 93.6% in the assay with U251 CNS; 125% with PC-3 prostate. The growth in the assay on SK-MEL-5 melanoma was 105%; in the assay with UACC-62 melanoma, 93.4%; in the assay on LOX IMVI melanoma it was 92.1%; in the assay with SK-MEL-28 melanoma, 117%; with SK-MEL-2 melanoma it was 119%; with EKVX NSCLC it was 102%. The growth in the assay with SN12C renal was 108%; in the assay with UO-31 renal, 97.6%; in the assay with TK-10 renal, 86.9%; with ACHN renal, 90.1%; in the assay on CAKI-1 renal, 94.9%; in the assay on A498 renal, 85.2%. The growth in the assay with CCRF-CEM leukemia was 37.9%; in the assay with MOLT-4 leukemia it was 79.2%.
Turning to `O=C(NC1CCCCC1)OCc1c(COC(=O)NC2CCCCC2)c(-c2ccc(Cl)c(Cl)c2)n2c1CCC2`, the growth in the assay with HCT-15 colon was 33.6%; in the assay on HT29 colon it was 26.7%; in the assay on SNB-75 CNS it was 15.7%; in the assay on SNB-19 CNS, 44.5%; in the assay on U251 CNS, 29.4%; in the assay on PC-3 prostate, 55.1%. Also, the growth is 41.6% in the assay on SK-MEL-5 melanoma; 9.04% (active) in the assay on UACC-62 melanoma; 13.3% in the assay with LOX IMVI melanoma; 75.6% in the assay on SK-MEL-28 melanoma; -9.91% (active) with SK-MEL-2 melanoma; 60.5% in the assay on EKVX NSCLC. In addition, the growth was 22.3% in the assay with SN12C renal; -13.6% (active) in the assay on UO-31 renal; 35.2% with TK-10 renal; 5.4% (active) with ACHN renal; 8.84% (active) in the assay with CAKI-1 renal; -67.7% (active) with A498 renal. The growth with CCRF-CEM leukemia is 32.9%.
For `CCOC(=O)Nc1nn[nH]n1`, the growth in the assay with HCT-15 colon is 91.7%; in the assay with HT29 colon it was 110%; in the assay with SNB-75 CNS, 94.8%; in the assay with SNB-19 CNS, 99.5%; in the assay on U251 CNS it was 115%; in the assay on PC-3 prostate, 96.8%. In addition, the growth was 103% in the assay on SK-MEL-5 melanoma; 99.3% in the assay with UACC-62 melanoma; 92.9% in the assay on LOX IMVI melanoma; 115% in the assay on SK-MEL-28 melanoma; 109% in the assay on SK-MEL-2 melanoma; 112% with EKVX NSCLC. For the same compound, the growth was 103% in the assay with SN12C renal; 96.6% with UO-31 renal; 114% with TK-10 renal; 100% with ACHN renal; 113% in the assay with CAKI-1 renal; 83.8% in the assay with A498 renal. The figures for the growth in the assay with CCRF-CEM leukemia and in the assay with MOLT-4 leukemia were 95% and 98.4%, respectively.
On to `CC(=O)OCC1CCCO1` (centres undefined), for which the growth in the assay with HCT-15 colon is 100%; in the assay with HT29 colon, 101%; in the assay on SNB-75 CNS it was 96.1%; in the assay on SNB-19 CNS it was 105%; with U251 CNS, 103%; in the assay on PC-3 prostate, 108%. For the same compound, the growth with SK-MEL-5 melanoma was 101%; with UACC-62 melanoma, 99.8%; with LOX IMVI melanoma, 98%; in the assay with SK-MEL-28 melanoma, 108%; in the assay with SK-MEL-2 melanoma it was 106%; with EKVX NSCLC it was 96%. Besides, the growth in the assay with SN12C renal is 103%; in the assay on UO-31 renal it was 92.2%; in the assay on TK-10 renal it was 94.9%; with ACHN renal it was 106%; in the assay on CAKI-1 renal it was 101%; with A498 renal, 101%. For the same compound, the growth with CCRF-CEM leukemia was 107%; with MOLT-4 leukemia, 97.6%.
